# Assay outcomes deposited in PubChem by National Center for Advancing Translational Sciences (NCATS).
# 12-hLO inh: 12-hLO (ALOX12) enzyme inhibition | P18054 | purified 12-hLO, xylenol orange hydroperoxide absorbance | Potency, µM (top dose mostly 57.1 µM), without a hit: top-dose activity change, negative = inhibition, most hits filed as inhibitors | hit rate 0.12% among 150,000; active = well fitted inhibition curve with a large enough effect; inconclusive = small, poorly fitted or top-dose-only effect; also: potency is read from the fitted curve at half-maximal effect; nearly all actives have a fitted effect of over 55% in size
# Target sequence (P18054 whole entry, looked up): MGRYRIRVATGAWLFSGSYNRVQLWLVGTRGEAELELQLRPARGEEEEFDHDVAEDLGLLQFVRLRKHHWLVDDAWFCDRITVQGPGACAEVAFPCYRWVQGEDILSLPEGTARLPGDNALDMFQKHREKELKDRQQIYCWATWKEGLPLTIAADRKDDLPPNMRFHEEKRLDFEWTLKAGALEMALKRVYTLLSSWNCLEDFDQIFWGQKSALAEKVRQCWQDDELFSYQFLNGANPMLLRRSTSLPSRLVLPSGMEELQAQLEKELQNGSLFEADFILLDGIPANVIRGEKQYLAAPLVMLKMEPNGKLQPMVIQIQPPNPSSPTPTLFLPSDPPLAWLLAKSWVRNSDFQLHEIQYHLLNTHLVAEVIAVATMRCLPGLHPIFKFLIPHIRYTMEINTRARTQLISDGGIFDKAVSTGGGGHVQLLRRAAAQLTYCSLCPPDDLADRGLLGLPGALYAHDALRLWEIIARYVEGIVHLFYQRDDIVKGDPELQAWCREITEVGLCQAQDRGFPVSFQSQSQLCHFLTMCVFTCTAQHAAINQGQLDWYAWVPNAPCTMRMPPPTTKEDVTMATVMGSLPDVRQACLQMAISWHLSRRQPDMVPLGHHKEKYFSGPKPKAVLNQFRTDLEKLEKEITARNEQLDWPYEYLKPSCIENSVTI
#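 Purified human 12hLO (150 nM final) was preincubated with compounds for 15 min at room temperature in 25 mM Hepes pH 7.0, 0.01% Triton X-100, then reacted with 40 uM arachidonic acid for 30 min. Hydroperoxide was detected with ferrous iron/xylenol orange.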
# Lamin A splicing: LMNA splicing modulation. AID 1487. HeLa LMNA splicing GFP/RFP minigene ratio, 48 h. hit rate 0.01% among 200,000. Potency, µM (top dose mostly 46.1 µM), for the others: at the top dose ratio change, negative = inhibition, hits mostly inhibitors; active = well fitted inhibition curve with a large enough effect in the signal ratio, with a control signal flat, not every such curve was filed as active; inconclusive = small, poorly fitted or top-dose-only effect, or effect the other way, or a change in a side signal; the % refers to the signal ratio; also: potency is read from the fitted curve at half-maximal effect
#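 Read-out is the ratio of GFP to DsRed2 object intensity, acquired by 488 nm laser-scanning cytometry on HeLa lamin A-EGFP minigene reporter cells. Compound incubation 48 hrs at 37 °C in Opti-MEM with 2% FBS; DMSO 0.5% final.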
# ALDH1A1 block: ALDH1A1 (human) enzyme inhibition. hit rate 7.3% among 220,000. Purified ALDH1A1, NADH fluorescence, propionaldehyde substrate. P00352. Potency, µM (highest dose often 75.3 µM), for inactives: top-dose activity, negative = inhibition, most hits filed as inhibitors;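 also: potency is read from the fitted curve at half-maximal effect; plate controls were no enzyme wells and a reference inhibitor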
# HPGD inh: HPGD (human) dehydrogenase inhibition | P15428 | purified HPGD, NADH fluorescence kinetic, PGE2 substrate | Potency, µM, for the others: at the highest dose activity change, negative = inhibition, actives largely listed as inhibitors | hit rate 4.3% among 150,000 | AID 894; also: potency is read from the fitted curve at half-maximal effect
#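 NADH formation kinetics: reaction with 30 uM PGE2 and 1 mM NAD+ (final), 20 nM enzyme, Tris-HCl pH 8 with Tween 20, after 15 min compound preincubation at room temperature. Fluorescence change, last versus first of five reads.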
# PNC assembly inh: perinucleolar compartment assembly inhibition; hit rate 3.1% among 140,000; PC3M PTB-GFP, PNC prevalence imaging, 16 h; active compounds read low; activity change (PNC), negative = inhibition, % at 10 µM;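 active = readout at or below -70, meaning at least 70% loss of cells showing the perinucleolar compartment, a nuclear body marking cancer cells; inconclusive = readout between -30 and a set limit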;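 also: plate controls were DMSO wells for no effect and camptothecin positive control wells for full effect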
#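 Compounds are pinned in duplicate onto adhered PC3M cells stably expressing GFP-tagged PTB and incubated 16 h at 37 C. Cells are then fixed, nuclei stained with Hoechst, and PNC-positive cells counted.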
# * = called active by the depositor; ? = inconclusive; . = no result shown; [ ] = remark or other dose. Sampled rows, rich in hits. Any-hit rate of the full collection: about 10%. Unless noted, calls follow the shape of the dose curve; as a rule, active = well fitted inhibition curve with a large enough effect (not every such curve was filed as active); inconclusive = small, poorly fitted or top-dose-only effect, or another doubt; inactive = no such curve, though single readings can be large or run the other way. Unless noted, % is scaled to controls: 0 for no effect and ±100 for the full control effect.
SMILES,12-hLO inh,Lamin A splicing,ALDH1A1 block,HPGD inh,PNC assembly inh
COc1cccc(CNC(=O)c2ccc3oc(=O)n(Cc4ccccc4)c3c2)c1,.,-2.1%[46 µM],.,.,.
COc1cccc([C@@H]2Oc3ccc(OC)cc3C(=O)[C@H]2OC(=O)NS(=O)(=O)c2ccc(F)cc2)c1,.,.,3.3%,-16.7%,.
CCOc1cccc(C(=O)Nc2ccc(-c3nc4ncccc4o3)cc2C)c1,.,-5.6%[46 µM],.,.,.
O=C(Nc1ccc(O)c2c(=O)cc(-c3ccccc3Cl)oc12)c1cccc(Cl)c1,-0.4%,5.1%,9.1%,-10.3%,-80.0*
CCOC(=O)c1c(S(=O)(=O)N2CCC(C(=O)Nc3cccc(C#N)c3)CC2)c(C)n(C)c1C,.,-15.9%[46 µM],.,.,.
O=C(COc1ccccc1Cl)N1CCN(c2ccc([N+](=O)[O-])c(N3CCCCC3)c2)CC1,-7.3%,27.1%,1.58µM*,-23.1%,?
CCN(C(=O)CSc1ncc(S(=O)(=O)c2ccc(C)c(Cl)c2)c(=O)[nH]1)c1cccc(C)c1,.,-21.8%[46 µM],.,.,.
CC(=O)NCCNc1nc(-c2ccc(C(=O)N(C)C)cc2)nc2ccccc12,.,3.4%,17.4%,.,.
Cc1ccc(C(=O)NCC(c2ccco2)S(=O)(=O)c2ccc(Cl)cc2)cc1C (stereo unspecified),.,14.0%[46 µM],.,.,.
O=C(Cn1ncc(Cl)c(Cl)c1=O)NCC1CCCCC1,0.9%,?,22.4µM*,-8.2%,?
CCSC1=C(C#N)C(c2ccc(Cl)cc2)C2=C(CCCC2=O)N1 (stereo unspecified),-17.6%,?,-9.0%,-14.7%,?
Cc1ccc(NC(=O)c2cc(N3C(=O)C=CC3=O)ccc2Cl)cc1C,-24.5%,-25.8%,2.24µM*,3.16µM*,2.4
C=CCn1c(SCc2nc(N)nc(N3CCCCC3)n2)nnc1-c1ccco1,-3.0%,10.7%,22.4µM*,15.8µM*,-10.8
Cc1noc(C)c1-c1nc(NCCN2CCOCC2)c2ccccc2n1,.,-7.7%,-7.7%,.,.
CC[C@@H]1CN2CCc3cc(OC)c(OC)cc3[C@H]2C[C@@H]1C[C@@H]1NCCc2cc(OC)c(OC)cc21,-4.7%,.,.,.,.
CSc1cccc(NC(=O)C2CCCN(C(=O)c3cnn(-c4ccc(F)cc4)c3-n3cccc3)C2)c1 (stereo unspecified),.,-8.2%[46 µM],.,.,.
CCOC(=O)C(C)(C)Oc1ccc(Cl)cc1,2.8%[0.00818 µM],-8.8%,-10.0%,-11.3%,.
Cn1c(=O)cc(SCC(=O)NCCC2=CCCCC2)c2ccccc21,0.8%,-10.6%,?,7.08µM*,-20.3
Cc1nn(Cc2ccc(Cl)cc2)c(C)c1NC(=O)Cn1nc([N+](=O)[O-])c(Cl)c1C,-9.4%,?,-1.6%,-1.8%,1.5
Oc1ccc(-c2cnns2)c(O)c1,-14.7%,7.6%,25.1µM*,2µM*,?
CC1=CC(C)(C)N(S(=O)(=O)c2ccc(C)cc2)c2cc(C)ccc21,-5.6%,?,-1.4%,-18.1%,-95.2*
CC(C)(C)CC(=O)NCC(c1ccc2c(c1)OCO2)N1CCN(c2ccccc2)CC1 (stereo unspecified),.,-11.3%[46 µM],.,.,.
COc1ccc(CN2CCCN(CC(=O)Nc3ccc4c(c3)OCCO4)S2(=O)=O)cc1,.,-9.0%[46 µM],.,.,.
CN1CC2([N+](=O)[O-])CC=C(Oc3ccccc3)C([N+](=O)[O-])(C1)C2 (stereo unspecified),3.1%,13.1%,2.82µM*,-14.0%,-20.0
CCN(CC)CCNC(=O)c1c(C)n(-c2ccccc2)c2cc(Br)c(OC)cc12,0.7%,?,0.631µM*,-6.3%,10.1
SMILES,12-hLO inh,Lamin A splicing,ALDH1A1 block,HPGD inh,PNC assembly inh
O=C(c1cnn2c(C(F)(F)F)cc(-c3ccc4c(c3)OCO4)nc12)N1CCCCC1,0.5%,-9.0%,1.9%,2.82µM*,12.1
Cc1sc(NC(=O)Cc2ccc3c(c2)OCO3)nc1-c1ccc2c(c1)CCN2C(=O)c1cccc(F)c1,-1.6%,?,?,-19.7%,-119.3*
CCc1ccc(CN2CCC(CO)(CC3CCCCO3)CC2)o1 (stereo unspecified),.,-9.9%[46 µM],8.91µM*,.,.
COc1ccc2[nH]c(=O)c(CN(CCO)S(=O)(=O)c3ccc(C)cc3)cc2c1,.,-0.2%[46 µM],?,.,.
COc1ccc(Cn2c(=O)n(-c3ccc(OC)cc3)c(=O)c3c2c2cc(OC)ccc2n3C)cc1,.,3.3%[46 µM],.,.,.
Cc1c(NC(=O)COC(=O)c2ccc[nH]c2=O)c(=O)n(-c2ccccc2)n1C,-2.4%,-0.5%,-5.0%,-9.9%,-3.8
CS(=O)(=O)Nc1ccc(Br)cc1C(=O)c1ccccc1,-1.8%,25.4%,21.5%,-15.6%,-83.7*
